Screens from PubChem.
D2 PAM-1: HTS Assay for Positive Allosteric Modulators of the Human D2 Dopamine Receptor: Primary Screen for Potentiators. D(2) dopamine receptor (Homo sapiens), P14416. HEK293 T-REx D2, calcium flux, EC20 dopamine potentiation. potentiation, % at 10 µM. hit rate 0.34% among 340,000;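 active means potentiation over 3 SD above the plate norm, cut at about 30% in these data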; further: 0% is about no effect
Target sequence (P14416 whole entry, looked up): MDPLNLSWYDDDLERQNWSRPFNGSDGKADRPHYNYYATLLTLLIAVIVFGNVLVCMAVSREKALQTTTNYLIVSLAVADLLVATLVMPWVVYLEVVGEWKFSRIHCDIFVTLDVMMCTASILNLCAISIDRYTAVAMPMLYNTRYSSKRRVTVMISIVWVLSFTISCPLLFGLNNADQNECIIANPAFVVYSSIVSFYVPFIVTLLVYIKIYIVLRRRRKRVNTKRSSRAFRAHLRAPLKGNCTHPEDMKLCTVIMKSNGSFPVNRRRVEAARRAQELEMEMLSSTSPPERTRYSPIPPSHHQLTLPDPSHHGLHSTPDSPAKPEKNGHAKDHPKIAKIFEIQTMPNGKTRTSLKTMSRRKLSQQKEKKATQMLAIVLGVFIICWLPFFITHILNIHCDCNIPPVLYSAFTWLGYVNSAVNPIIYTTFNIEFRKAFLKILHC
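Potentiation of an EC20 dopamine calcium response is measured in a force-coupled, tetracycline-inducible Hek293 Trex D2 line. Compound-only kinetic reads over 180 s flag agonists before dopamine addition.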
D2 ag-1: Beta-Arrestin HTS for Positive Allosteric Modulators of the Human D2 Dopamine Receptor: Agonists; DiscoveRx PathHunter D2 beta-arrestin, luminescence, 90 min; 100% = 57 uM dopamine signal; AID 624465, 2012; activation, % (test concentration not listed); hit rate 0.084% among 360,000; D(2) dopamine receptor (Homo sapiens), P14416; in the data active means activation above about 40%; inconclusive means between about 15% and that limit
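Agonist mode: compounds alone added to overnight-plated D2 PathHunter cells for 90 min at 37 C, with 57 uM final dopamine (EC100) defining full response. Beta-arrestin recruitment detected by chemiluminescent reagent, read after 1 h at ambient temperature.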
D2 antagonist: HTS Assay for Allosteric Antagonists of the Human D2 Dopamine Receptor: Primary Screen for Antagonists; hit rate 2% among 340,000; inhibition, % at 10 µM; D(2) dopamine receptor (Homo sapiens), P14416; AID 485344, 2010; HEK293 TREx D2 cells, calcium flux, dopamine EC80; in the data active means inhibition above about 30%; inactive means below that, where a call was filed; further: 0% is about no effect
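Calcium mobilization kinetics were recorded at 1 s intervals in tetracycline-induced HEK293 T-REx D2 cells, first for 180 s after compound addition and then 180 s after EC80 dopamine.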
D2 PAM-2: Beta-Arrestin HTS for Positive Allosteric Modulators of the Human D2 Dopamine Receptor: Potentiators. D(2) dopamine receptor (Homo sapiens), P14416. DiscoveRx D2 beta-arrestin cells, luminescence, 90 min; 100% = 57 uM dopamine signal. potentiation, % (test concentration not listed). hit rate 0.23% among 360,000. AID 624464, 2012; in the data active means potentiation above about 50%; inconclusive means mostly about 30% to 49%
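PathHunter beta-arrestin assay in DiscoveRx D2 cells. Compounds were added with an EC20 of dopamine (50 nM final) for 90 min at 37 deg C. Luminescence was read 1 h after detection reagent, with 57 uM dopamine as the EC100 control.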
D2 ag-2: HTS Assay for Allosteric Agonists of the Human D2 Dopamine Receptor: Primary Screen for Agonists; D(2) dopamine receptor (Homo sapiens), P14416; HEK293 T-REx D2 cells, calcium flux agonist mode; activation, % at 2 µM; hit rate 0.53% among 340,000; AID 485358, 2010;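 active means activation over 3 SD above normal in the single-dose calcium agonist read, cut at about 30% in these data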; further: 0% is about no effect
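Tetracycline-induced HEK293 Trex cells with D2 receptor force-coupled to calcium signaling, plated overnight at 30 C and loaded with no-wash calcium dye. Calcium flux read kinetically for 180 s after compound addition; responses flag agonists.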
Starred values were filed as active, the others as inactive; ? = inconclusive; / = not tested or not shown. Sampled rows, rich in hits. Any-hit rate of the full collection: about 2.4%.

SMILES	D2 PAM-1	D2 ag-1	D2 antagonist	D2 PAM-2	D2 ag-2
Clc1ccc2c(c1)C(N1CCNCC1)Cc1ccccc1S2 (stereo not drawn)	-28	-3	99*	-38	1
COc1ccc(-c2noc(CCC(=O)Nc3cccnc3)n2)cc1	6	0	0	-3	-1
O=C(CSc1ncc(-c2ccccc2)nn1)NCc1ccco1	-4	-1	18	-5	0
C=CCOc1ccc(C=Nc2ccc(OC)cc2)c(O)c1	48*	2	-6	2	0
Fc1ccccc1N1CCN(CCCc2ccccc2)CC1	-19	-3	74*	-9	8
CCC(Oc1ccc(F)cc1)C(=O)Nc1nc(-c2ccc(F)cc2)ns1 (stereo not drawn)	-19	/	/	/	/
Cc1ccc(/C=C/C(=O)c2ccc([N+](=O)[O-])o2)cc1	7	10	1	54*	1
COc1cccc(CNC(=O)c2cc3n(n2)CCCN(Cc2ccc(C)cc2)C3=O)c1OC	-4	/	/	/	1
COc1cccc(CNC(=O)CCc2c(C)c3cc4c(C)coc4cc3oc2=O)c1	-11	/	/	/	0
Cc1ccc2oc(C(=O)Nc3ccc(S(=O)(=O)Nc4nccc(C)n4)cc3)cc(=O)c2c1	8	/	/	/	0
COc1ccc(OC)c(N(C(=O)c2snc(C(N)=O)c2N)C(C(=O)NCc2ccccc2)c2ccc(O)cc2)c1 (stereo not drawn)	-3	0	43*	1	1
CCCCN(Cc1ccccc1)S(=O)(=O)c1ccc2c(c1)CC(C)N2C(=O)CC (stereo not drawn)	20	/	/	/	0
COc1ccc(-n2c(-c3ccc(Br)cc3)n[nH]c2=S)cc1	-8	-3	31*	-4	0
Cc1cc(C)cc(N=c2c([N+](=O)[O-])nn(-c3cccc(Cl)c3)n2O)c1	-11	9	10	97*	-2
COc1ccc(OC)c(NC(=O)C2CC(=O)n3ncnc3N2)c1 (stereo not drawn)	33*	0	8	-8	1
CCOc1ccc(C(=O)c2oc3ccccc3c2NC(=O)Cc2coc3ccc(CC)cc23)cc1	1	/	/	/	1
COc1ccc(CCNC(=O)CCCn2nc(C)c3sc4ccccc4c3c2=O)c(OC)c1	-2	/	/	/	/
CCCN(CCC)CCCNC(=S)Nc1ccc2nc3n(c(=O)c2c1)CCCCC3	-18	2	-3	-22	32*
On1onc2c3cc(-c4ccccc4)nc3ccc21	1	14	-3	59*	0
Cc1nn(-c2ccccc2)c2c1C1(C(=O)N(C(C)C)c3ccccc31)C(C#N)=C(N)O2 (stereo not drawn)	-10	11	12	60*	1
COc1ccc(S(=O)(=O)NCC(c2ccco2)S(=O)(=O)c2cccs2)cc1OC (stereo not drawn)	2	/	/	/	3
Fc1ccc(N2CCN(Cc3cn[nH]c3-c3ccccc3)CC2)cc1	-14	1	-4	-15	6
Cc1cc(C(=O)OCC(=O)Nc2cc(S(=O)(=O)N(C)C)ccc2C)c2ccccc2n1	-24	-2	37*	-15	2
Cc1ccccc1Cn1cnc2c(NS(C)(=O)=O)c(C)c(C)cc21	-5	1	35*	-3	0
CCc1ccccc1NC(=O)C(=O)c1cc(C)n(-c2ccccc2F)c1C	-3	/	/	/	-2
SMILES	D2 PAM-1	D2 ag-1	D2 antagonist	D2 PAM-2	D2 ag-2
CSc1ccc(/C=C/C(=O)OCC(=O)N2CCN(S(=O)(=O)c3ccc(C)cc3C)CC2)cc1	-2	3	41*	-4	0
CCOC(=O)C1=C(C)N=C2SC(C)C(=O)N2C1c1ccc(OC(C)=O)c(OC)c1 (stereo not drawn)	38*	-2	11	-3	0
Cc1ccc(N2C(=O)C(Cl)=C(Nc3c(C)n(C)n(-c4ccccc4)c3=O)C2=O)cc1	1	-2	32*	-2	0
COc1ccc(CCNC(=O)c2ccc3c(c2)N(Cc2ccc(F)cc2)C(=O)c2ccccc2S3(=O)=O)cc1OC	5	/	/	/	2
Cc1ncc(CO)c2c1Oc1nc(-c3ccc(F)cc3)nc(SCC(=O)N3CCCCC3)c1C2	0	/	/	/	1
CC(=C/c1ccccc1)/C=N/NC(=O)c1ccc2nc[nH]c2c1	-25	-1	-6	-24	1
Cc1ccc2oc(C(=O)N(Cc3ccccc3F)C3CCS(=O)(=O)C3)c(C)c2c1 (stereo not drawn)	-1	/	/	/	3
Cc1cc(N2CCCCC2)nc(N)n1	-14	-5	60*	-7	69*
NC(CC(=O)NC(c1ccccc1)(c1ccccc1)c1ccccc1)C(=O)O (stereo not drawn)	37*	-5	-3	-5	1
N/C(=N\OC(=O)c1cccc(F)c1)c1ccccc1	5	?	-2	57*	0
CCOc1ccc(C(=O)N(Cc2ccc(C(C)C)cc2)Cc2ccco2)cc1	1	/	/	/	1
CCn1ccc2c(OCC(=O)Nc3ccc(OC)cc3OC)cccc2c1=O	4	/	/	/	1
O=C1CCCN2N=C(SCC(=O)N3N=C(c4ccc(Br)cc4)CC3c3ccc(F)cc3)SC2=N1 (stereo not drawn)	-2	1	15	-7	4
Cc1ccc(NC(=S)Nc2ccc3[nH]c(=O)[nH]c3c2)cc1	0	-3	-4	-3	1
CCOC(=O)c1nc(Nc2ccccc2CC)c2ccccc2n1	-7	0	33*	1	0
CCN1CCN(CCOc2cccc(Cl)c2Cl)CC1	7	1	-12	-5	-3
Cc1ccc(C(=O)O/N=C(\N)c2cccnc2)cc1[N+](=O)[O-]	-3	7	-5	66*	0
COc1ccc(N(C)S(=O)(=O)c2cccc(C(=O)NCC(c3ccco3)N3CCCC3)c2)cc1 (stereo not drawn)	-20	-5	23	-44	0
COc1ccc(NC(=O)c2oc3ccccc3c2NC(=O)Cc2coc3cc(C)ccc23)cc1	5	/	/	/	1
Cc1ccc(CNC(=O)CO/N=C/c2ccc(C(C)(C)C)cc2)cc1	-11	-3	38*	-17	1
CCn1c(SCC(=O)Nc2cc(C)on2)nc2sc(C)c(C)c2c1=O	-2	/	36*	/	1
CCn1ccnc1CN1CCCC(CO)(Cc2cccc(OC)c2)C1 (stereo not drawn)	-4	-5	11	-19	-1
NC(=S)N/N=C/c1ccc2ccccc2c1	-13	-2	48*	-17	-1
CC1=C(C#N)C(=O)NC(=O)/C1=C/c1ccc(-c2ccc(S(N)(=O)=O)cc2)o1	37*	10	9	29	1
